Values joined by “and” are separate entries in the source; they are usually repeats but may differ in a detail not shown here. Identical values can stand only once. Screen size: about 5,500 compounds; about 2,000 (36%) were called active. Not shown: some 18% with an inconclusive outcome. No stated cut-off is given here; in the data, active means normalized growth mostly below about 0.91 (no sharp cut-off); inconclusive means no clear call, values can overlap the other calls; inactive means mostly above about 0.92. The list shows a part of the results.
Test: chemical genetic growth profiling, strain panel (AID 1159580);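 further: tested at 20 µM; growth read once vehicle control cultures reached saturation at 30 °C; 1 = growth at the plate median or of vehicle wells; lower values mean less growth of the strain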
Details: S. cerevisiae deletion strains, growth OD

Measured: normalized growth

C[C@@H]1C(=O)OC2[C@H](O)C34[C@@H]5OC(=O)[C@@]3(O[C@@H]3OC(=O)[C@H](O)[C@@]34[C@H](C(C)(C)C)[C@H]5O)[C@]21O (stereo partly drawn)
inactive: locus YAL013W, strain DEP1, hits give low values 0.998 | locus YAL021C, strain ccr4, hits give low values 0.952 | locus YAL026C, strain drs2, hits give low values 0.978 | locus YAL030W, strain snc1, hits give low values 0.973 | locus YBL061C, strain skt5, hits give low values 0.975 | locus YBR009C, strain hhf1, hits give low values 0.959 | locus YBR021W, strain FUR4, hits give low values 0.983 | locus YBR023C, strain chs3, hits give low values 0.986 | locus YBR171W, strain sec66, hits give low values 0.974 | locus YBR229C, strain ROT2, hits give low values 1 | locus YBR231C, strain swc5, hits give low values 0.976 | locus YBR279W, strain paf1, hits give low values 0.98 | locus YCL011C, strain gbp2, hits give low values 0.972 | locus YCL016C, strain dcc1, hits give low values 0.975 | locus YCL029C, strain bik1, hits give low values 1.02 | locus YCL061C, strain MRC1, hits give low values 0.96 | locus YCL069W, strain vba3, hits give low values 0.976 | locus YCR088W, strain abp1, hits give low values 0.983 | locus YDL005C, strain med2, hits give low values 0.964 | locus YDL035C, strain GPR1, hits give low values 1 | locus YDL040C, strain nat1, hits give low values 0.975 | locus YDL074C, strain BRE1, hits give low values 0.999 | locus YDL101C, strain DUN1, hits give low values 1.01 | locus YDL134C, strain PPH21, hits give low values 0.999 | locus YDL185W, strain tfp1, hits give low values 1.02 | locus YDL192W, strain arf1, hits give low values 1.01 | locus YDR001C, strain nth1, hits give low values 0.973 | locus YDR069C, strain doa4, hits give low values 0.983 | locus YDR101C, strain arx1, hits give low values 1.01 | locus YDR137W, strain rgp1, hits give low values 0.935 | locus YDR159W, strain sac3, hits give low values 0.946 | locus YDR162C, strain NBP2, hits give low values 0.987 | locus YDR195W, strain ref2 0.942 | locus YDR297W, strain sur2, hits give low values 0.97 | locus YDR318W, strain mcm21, hits give low values 1.01 | locus YDR334W, strain swr1, hits give low values 0.976 | locus YDR335W, strain msn5, hits give low values 0.965 | locus YDR388W, hits give low values 1.01 | locus YDR392W, strain spt3, hits give low values 0.949 | locus YDR502C, strain sam2, hits give low values 1.03 | locus YEL003W, strain gim4, hits give low values 0.961 | locus YEL037C, strain rad23, hits give low values 0.976 | locus YEL061C, strain CIN8 (second series), hits give low values 0.965 | locus YEL061C, strain CIN8, hits give low values 0.992 | locus YER015W, strain faa2, hits give low values 0.989 | locus YER016W, strain bim1, hits give low values 0.975 | locus YER110C, hits give low values 1.01 | locus YER111C, strain swi4, hits give low values 0.964 | locus YER155C, strain BEM2 (second series), hits give low values 1.02 | locus YER155C, strain BEM2, hits give low values 1 | locus YER167W, strain BCK2, hits give low values 0.996 | locus YFR010W, strain ubp6, hits give low values 0.985 | locus YGL078C, strain dbp3, hits give low values 1.01 | locus YGL086W, strain mad1, hits give low values 1.03 | locus YGL167C, strain pmr1, hits give low values 0.972 | locus YGL173C, strain kem1, hits give low values 0.953 | locus YGL227W, strain vid30, hits give low values 0.955 | locus YGL240W, strain doc1, hits give low values 0.981 | locus YGL248W, strain PDE1, hits give low values 1.01 | locus YGL253W, strain hxk2, hits give low values 0.974 | locus YGR078C, strain PAC10, hits give low values 1 | locus YGR135W, strain pre9, hits give low values 1.02 | locus YGR252W, strain gcn5, hits give low values 1.01 | locus YHR013C, strain ard1, hits give low values 0.957 | locus YHR027C, strain rpn1, hits give low values 0.987 | locus YHR030C, strain SLT2, hits give low values 1 and 1.05 | locus YHR079C, strain IRE1 (second series), hits give low values 1.02 | locus YHR079C, strain IRE1, hits give low values 1.03 | locus YHR094C, strain hxt1, hits give low values 1.01 | locus YHR129C, strain ARP1, hits give low values 1 | locus YHR142W, strain chs7, hits give low values 0.956 | locus YHR200W, strain rpn10, hits give low values 1.01 | locus YIL066C, strain RNR3, hits give low values 1 | locus YIL073C, strain SPO22, hits give low values 1.06 | locus YIL125W, strain kgd1, hits give low values 1.01 | locus YIR030C, strain dcg1, hits give low values 1.02 | locus YJL092W, strain hpr5, hits give low values 0.975 | locus YJL095W, strain BCK1 (second series), hits give low values 0.955 | locus YJL095W, strain BCK1, hits give low values 0.992 and 1.03 | locus YJL115W, strain asf1, hits give low values 0.956 | locus YJL129C, strain trk1, hits give low values 0.974 | locus YJL134W, strain LCB3, hits give low values 1 | locus YJL154C, strain vps35, hits give low values 0.977 | locus YJL164C, strain tpk1, hits give low values 0.969 | locus YJL166W, strain qcr8, hits give low values 0.992 | locus YJL168C, strain set2, hits give low values 1.01 | locus YJL187C, strain SWE1 (second series), hits give low values 1.01 | locus YJR043C, strain POL32, hits give low values 0.994

Reference: PubChem BioAssay AID1159580 (chemical genetic matrix, 2015)
